The values that follow come from PubChem BioAssay AID778 (Sanford-Burnham Center for Chemical Genomics, 2007).

Out of some 96,000 compounds screened, about 20,000 (21%) were called active.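 The calls were made as follows: active = CYP2C19 inhibition above a set limit at 5 µM in the primary screen (cut at about 50% in these data); inactive = the rest.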 A selection follows.

Sequence of Cytochrome P450 2C19 (Homo sapiens) (P33261 whole entry, looked up): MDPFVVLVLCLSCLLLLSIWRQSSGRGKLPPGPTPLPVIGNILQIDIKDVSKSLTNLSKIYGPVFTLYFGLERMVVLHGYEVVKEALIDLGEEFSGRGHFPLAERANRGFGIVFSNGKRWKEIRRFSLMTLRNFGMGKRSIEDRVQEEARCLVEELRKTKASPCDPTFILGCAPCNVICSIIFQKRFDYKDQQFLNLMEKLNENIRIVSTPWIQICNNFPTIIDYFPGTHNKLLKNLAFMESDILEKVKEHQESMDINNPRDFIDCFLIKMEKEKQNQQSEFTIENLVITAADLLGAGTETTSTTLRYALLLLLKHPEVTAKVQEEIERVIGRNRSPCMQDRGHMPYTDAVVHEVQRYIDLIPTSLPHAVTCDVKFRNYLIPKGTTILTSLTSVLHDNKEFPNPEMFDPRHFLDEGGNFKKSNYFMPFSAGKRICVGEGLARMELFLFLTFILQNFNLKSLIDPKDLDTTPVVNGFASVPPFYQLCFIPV

The assay concerns the target Cytochrome P450 2C19 (Homo sapiens) (UniProt P33261). Put plainly: blockers of cytochrome P450 2C19 activity – biochemical, luminescence, ADME assay, primary screen (AID 778).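 Also: plate controls were negative control wells for no effect and 2.5 mM tranylcypromine positive control for full effect.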 To be noted: CYP2C19 Supersomes, luciferin-H EGE luminescence, 30 min; at 5 µM; stronger effect = higher value.
What is called inhibition is the change of the read-out against control, counted positive when it falls. Turning to `N=C(N)SCc1cccc2ccccc12`, the inhibition is -3.6% (inactive).

`COC(=O)C1=C(C)NC2=C(C(=O)c3ccccc32)C1c1ccc(-c2ccc(C(=O)O)cc2)o1` (stereo unspecified): the inhibition was 44.5% (inactive).

With `O=C(Nc1ccccc1C(F)(F)F)c1cc(-c2ccc(O)cc2)on1`, the inhibition was 6.8% (inactive).

In the case of `O=C(CNS(=O)(=O)c1ccc(Br)s1)N1CCN(C(=O)c2ccco2)CC1`, the inhibition was 26.7% (inactive).

On to `O=C(Nc1ccc(Cl)cc1)OCc1cc(-c2ccccc2)on1`, for which the inhibition was 76.4% (active).

As to `CCn1c(C)nc2cc(C(=O)NNS(=O)(=O)c3ccc(C)cc3C)ccc21`, the inhibition was 1.5% (inactive).

Regarding `O=C(CCN1C(=O)c2ccncc2C1=O)Nc1ccc2c(c1)OCCO2`, the inhibition was 2.4% (inactive).

As to `CCCn1c(SCC(=O)N2CCc3ccccc32)nnc1-c1ccncc1`, the inhibition is 83.8% (active).

For `CC(C)c1ccc(OCC(O)Cn2cnc3ccccc32)cc1` (stereo unspecified), the inhibition is 7.2% (inactive).

In the case of `COc1ccc2[nH]c(=O)c(CNc3ccc(C)c(C)c3)cc2c1`, the inhibition is 24% (inactive).

For the molecule `CCCNC(=O)C1CC(=O)N(c2ccc(OCC(=O)Nc3cccc(C)c3C)cc2)C1` (stereo unspecified), the inhibition is -17.2% (inactive).

Take `CCOC(=O)N1CCN(C(c2cccnc2)c2ccc3cccnc3c2O)CC1` (stereo unspecified): the inhibition was 48% (inactive).

In the case of `O=C(CN1CCN(c2nc(-c3ccccc3)cs2)CC1)NCc1ccc2c(c1)OCO2`, the inhibition is 91.6% (active).

In the case of `Cc1ccc2c(c1)N(C(=O)CCC(=O)N1CCc3ccccc3C1)CCO2`, the inhibition was 39.4% (inactive).

Consider `Cc1ccc2nc(SC(C)C(=O)NCc3ccco3)[nH]c2c1` (stereo unspecified), for which the inhibition was 19.9% (inactive).

With `Cn1c(SCc2c(F)cccc2Cl)nnc1-c1cnccn1`, the inhibition was 25.9% (inactive).

For the molecule `COc1ccc(CN2CN(C(C)C)CSC2=S)cc1`, the inhibition was 8.5% (inactive).

With `O=C1CCCC(O)=C1C=NCCc1ccccc1`, the inhibition was 12.8% (inactive).

Take `CCc1cc(Br)ccc1NC(=O)C1CCCO1` (stereo unspecified): the inhibition is 30.5% (inactive).

For `O=C(CSc1nnc(-c2cccs2)n1Cc1ccco1)c1ccc2c(c1)OCO2`, the inhibition was 51% (active).

In the case of `CN1CCN(CCCNC(=O)c2cc3c(=O)oc4ccccc4c3s2)CC1`, the inhibition is -1.6% (inactive).

`COC(=O)[C@H](C(C)C)n1c(C)c(C(C)=O)c(C(C)=O)c1C`: the inhibition is 6.6% (inactive).

`Cc1nn(-c2ccccn2)c2c1C(c1ccncc1)C1=C(CC(C)(C)CC1=O)N2` (stereo unspecified): the inhibition is 98.7% (active).

Regarding `CCOC(=O)c1ccc(N2C(=O)CC(N3CCC(C(=O)OCC)CC3)C2=O)cc1` (stereo unspecified), the inhibition is 47.5% (inactive).

`Cc1nc2ccc(C(=O)N3CCSCC3)cc2s1`: the inhibition is -5.2% (inactive).

In the case of `O=S(=O)(Nc1ccccc1N1CCOCC1)c1ccc(Cl)s1`, the inhibition was 50.4% (active).

As for `O=C(NC1CCCCC1)C1CC(=O)N(CCc2ccccc2)C1` (stereo unspecified), the inhibition is -5.3% (inactive).

With `FC(F)(F)c1cc(C(F)(F)F)c2ccc(N3CCN(c4ccccc4)CC3)nc2n1`, the inhibition is -3.4% (inactive).

With `COc1ccc(OC)c(/C=N/NC(=O)CSc2nnc(C)n2-c2ccccc2)c1`, the inhibition is 23.2% (inactive).

Turning to `O=c1cc(CSc2ccc(Cl)cc2)nc(N2CCOCC2)[nH]1`, the inhibition is 38.8% (inactive).

On to `CC(=O)N1CCN(c2ccc(NCc3ccc(C(C)C)cc3)cc2)CC1`, for which the inhibition is 50.5% (active).

Consider `CCCOc1ccc(-c2nc(N)n[nH]2)cc1`, for which the inhibition was 5.8% (inactive).

As to `CSCc1cc(N(C)C)nc(SCc2ccc(Cl)cc2Cl)n1`, the inhibition was 40.2% (inactive).

Regarding `COc1cc(C2C(C(=O)c3ccc(C)o3)=C(O)C(=O)N2Cc2cccnc2)ccc1O` (stereo unspecified), the inhibition was -12.6% (inactive).

On to `O=c1cc(CSc2ccccn2)nc(N2CCN(c3ccccc3)CC2)[nH]1`, for which the inhibition is -0.6% (inactive).

As for `c1ccc(Nc2nc(-c3ccncc3)cs2)nc1`, the inhibition is 98.6% (active).

`Cc1ccc2nc(/C(C#N)=C\c3ccc(OC(=O)c4cccs4)cc3)[nH]c2c1`: the inhibition was 50.9% (active).

With `CC(C)C(C(=O)NC1CCCCC1)N(CC1CCCO1)C(=O)CNS(=O)(=O)c1ccc(F)cc1` (stereo unspecified), the inhibition was -10.8% (inactive).

In the case of `CC1CCCC(C)N1CCCNC(=O)c1cc2c(=O)n(C)c3ccccc3c2n1C` (stereo unspecified), the inhibition is -9.2% (inactive).

In the case of `C=CCNC(=S)NNc1ncnc2sc3c(c12)CC(C)(C)OC3`, the inhibition is 17.9% (inactive).

On to `COc1cnc(SCc2ccc(Cl)c(Cl)c2)nc1Cl`, for which the inhibition is 52.9% (active).

Take `CCCC(C(=O)N1CCOCC1)N1C(=O)C2C3C=CC(C3)C2C1=O` (stereo unspecified): the inhibition was -3.8% (inactive).

`Cc1cc(OCCOc2cccc3cccnc23)c(C)cc1Cl`: the inhibition was 73.2% (active).

Turning to `CCOC(=O)/C(=C\c1ccc([N+](=O)[O-])cc1)C(=O)c1cc(C(C)=O)c(Nc2ccccc2)s1`, the inhibition is 62.8% (active).

In the case of `CC1CCCN(C(C(=O)Nc2ccc(C(C)C)cc2)c2ccc3c(c2)OCO3)C1` (stereo unspecified), the inhibition was 17.7% (inactive).

Turning to `Cc1cc(C)n2nc(C(=O)NC(C)(C)C)nc2n1`, the inhibition is -2.8% (inactive).

On to `Cc1ccccc1C(=O)Nc1cccc(-c2nnc(SCC(=O)O)n2C)c1`, for which the inhibition is -18.4% (inactive).

For `O=C(NCc1ccco1)c1cc(-c2cccnc2)nc2ccc(Cl)cc12`, the inhibition is 0.7% (inactive).

With `COc1ccc(C(c2nnnn2C2CCCCC2)N2CCN(c3ccccc3F)CC2)cc1` (stereo unspecified), the inhibition was 80.6% (active).

For the molecule `Cc1nnc(SCC(=O)Nc2ncc3c(n2)CC(C)(C)CC3=O)s1`, the inhibition was 1.5% (inactive).

For `Fc1ccccc1/C=C1\CCCC2=C1Nc1ncnn1C2c1ccccc1F` (stereo unspecified), the inhibition was 45.3% (inactive).

As for `CCOC(=O)C1=C(CN2CCc3ccccc32)NC(=O)NC1c1ccc(Cl)cc1` (stereo unspecified), the inhibition was 26.5% (inactive).

In the case of `CCCCOC(=O)CNc1nnc(SCC(=O)OCC)[nH]c1=O`, the inhibition was -15.4% (inactive).

With `CCCC(C(=O)NCc1ccco1)N(C(=O)CNS(=O)(=O)c1ccccc1)C1CCCC1` (stereo unspecified), the inhibition was 78.3% (active).

For `COc1ccc(-c2cc(C)nc3nc(N)nn23)cc1`, the inhibition is -16.3% (inactive).

As to `COC(=O)c1c(NC(=O)c2cccs2)sc2c1CCCC2`, the inhibition was 29.6% (inactive).

Regarding `O=C(CCn1c(=S)[nH]c2ccccc2c1=O)NCCCN1CCCC1=O`, the inhibition was 5.4% (inactive).

`O=C(O)C1C2C=CC(C2)C1C(=O)N1CCN(CCO)CC1` (stereo unspecified): the inhibition was 1% (inactive).

Take `CCCSc1nc(NCc2ccco2)c2c3c(sc2n1)COC(C)(CC)C3` (stereo unspecified): the inhibition was 13.8% (inactive).

Consider `CC1(C)CC(=O)c2cc(OCC(=O)NCC3CCCO3)ccc2O1` (stereo unspecified), for which the inhibition was 16.2% (inactive).

On to `CCC(C)(C(=O)NC1CCCC1)N(C(=O)CNC(C)=O)c1ccc(C)cc1` (stereo unspecified), for which the inhibition was 21.1% (inactive).

In the case of `C=CCn1c(COc2ccccc2)nnc1SCC(=O)NCC(=O)OCC`, the inhibition was -8.4% (inactive).

Take `CCOC(=O)c1oc2ccccc2c1NC(=O)c1cccs1`: the inhibition is 5.8% (inactive).

Turning to `CCOC(=O)C1CCCN(C(=O)CN(c2ccc(OC)cc2)S(=O)(=O)c2c(C)noc2C)C1` (stereo unspecified), the inhibition was 12.3% (inactive).

`Cc1nc(SCC(=O)c2ccccc2)c([N+](=O)[O-])[nH]1`: the inhibition is 23.7% (inactive).

Turning to `O=C(CC1Nc2ccccc2NC1=O)Nc1ccccc1` (stereo unspecified), the inhibition is 2.9% (inactive).
